In PubChem BioAssay AID1159580 (chemical genetic matrix, 2015):
The campaign covered roughly 5,500 compounds. About 2,000 (36%) were called active. Inconclusive results (about 18%) are left out. No stated cut-off is given here; in the data, active means normalized growth mostly below about 0.91 (no sharp cut-off); inconclusive means no clear call, values can overlap the other calls; inactive means mostly above about 0.92. This is one part of the list.

Assay: chemical genetic growth profiling, strain panel (AID 1159580);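 further: tested at 20 µM; growth read once vehicle control cultures reached saturation at 30 °C; 1 = growth at the plate median or of vehicle wells; lower values mean less growth of the strain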
Settings: S. cerevisiae deletion strains, growth OD
[1] = locus YDR150W, strain NUM1, hits give low values
[2] = locus YGR078C, strain PAC10, hits give low values
[3] = locus YGR229C, strain SMI1, hits give low values
[4] = locus YMR263W, strain SAP30, hits give low values
[5] = locus YNL322C, strain KRE1, hits give low values
[6] = locus YPL241C, strain CIN2, hits give low values
[7] = locus YHR030C, strain SLT2, hits give low values

Measured: normalized growth

Fc1ccc(CN(C2=NCCN2)c2c(Cl)cccc2Cl)cc1
inactive: locus YAL040C, strain CLN3, hits give low values 0.945 | locus YCL061C, strain MRC1 (second series), hits give low values 1.01 | [1] 1.06 | locus YDR363W, strain ESC2, hits give low values 1.02 | locus YER002W, strain NOP16, hits give low values 1.02 | [2] 0.984 | [3] 1.01 | [4] 0.995 | locus YNL128W, strain TEP1, hits give low values 1.1 | locus YNL175C, strain NOP13, hits give low values 1.01 | locus YNL197C, strain WHI3, hits give low values 1 | locus YNL224C, strain SQS1, hits give low values 1.01 | [5] 1 | locus YOR083W, strain WHI5 (second series), hits give low values 1.05 | [6] 0.997

CC(C)(CO)[C@@H](O)C(=O)NCCC(=O)O
inactive: [7] 1.06 | locus YHR079C, strain IRE1, hits give low values 1.04 | locus YJL095W, strain BCK1, hits give low values 1.03 | locus YJR066W, strain TOR1, hits give low values 0.964 | locus YLR113W, strain HOG1, hits give low values 1.05 | locus YNL183C, strain NPR1, hits give low values 0.999 | locus YOR231W, strain MKK1, hits give low values 1.09 | locus YPL256C, strain CLN2, hits give low values 1.09

O=C(O)C12CC3CC(CC(Br)(C3)C1)C2
inactive: locus YAL013W, strain DEP1, hits give low values 1 | locus YBR229C, strain ROT2, hits give low values 0.972 | locus YDL101C, strain DUN1, hits give low values 0.984 | locus YDL134C, strain PPH21, hits give low values 1.02 | [1] 0.982 | locus YEL061C, strain CIN8, hits give low values 0.987 | [2] 0.99 | [3] 1.01 | [7] 1.06 | locus YHR087W, strain rtc3, hits give low values 0.988 | locus YJL187C, strain SWE1, hits give low values 0.945 | locus YJR043C, strain POL32, hits give low values 1.01 | locus YJR075W, strain HOC1, hits give low values 0.996 | locus YKL190W, strain CNB1, hits give low values 1.01 | locus YLR039C, strain RIC1, hits give low values 1.04 | locus YLR058C, strain SHM2 (second series), hits give low values 1 | locus YLR085C, strain ARP6, hits give low values 0.963 | locus YLR262C, strain YPT6, hits give low values 1.1 | locus YML094W, strain GIM5, hits give low values 0.991 | locus YMR219W, strain ESC1, hits give low values 0.998 | [4] 0.993 | locus YMR307W, strain GAS1, hits give low values 0.997 | locus YNL153C, strain GIM3, hits give low values 0.994 | locus YNL298W, strain CLA4 (second series), hits give low values 0.992 | [5] 0.993 | locus YNR030W, strain Alg12, hits give low values 0.997 | locus YOL006C, strain TOP1, hits give low values 1.05 | locus YPL055C, strain LGE1, hits give low values 0.976 | [6] 0.994 | locus YPR135W, strain CTF4, hits give low values 1.14
